Screening data as filed in PubChem BioAssay.
Hits are enriched below; roughly 12% of the tested compounds scored in any of these assays.
JMJD2A Tudor inh: inhibitors of human JMJD2A Tudor domain; AlphaScreen JMJD2A-Tudor / H3K4me3 peptide binding; Potency, µM (top dose mostly 114 µM), for inactives: top-dose activity change, negative = inhibition, usual class: inhibitors; actives 4.4% (n = 390,000); AID 504339; O75164; further: on the % scale 0 is the no-effect control and ±100 the full control effect; nearly all actives have a fitted effect of over 50% in size
HP1b chromo inh: blocks HP1-beta chromodomain binding to methylated histone tails | AID 540317 | actives 0.56% (n = 390,000) | P83916 | Potency, µM (highest dose often 114 µM), for the others: at the highest dose activity change, negative = inhibition, actives largely listed as inhibitors | AlphaScreen HP1-beta / biotin-H3K9me3 peptide binding; further: nearly all actives have a fitted effect of over 70% in size
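Compound inhibition of the preformed complex between 50 nM HP1-beta and 50 nM biotinylated H3K9me3 peptide was read by AlphaScreen. Buffer was PBS pH 7.4 with 0.01% Tween-20. Incubations ran 30 min at room temperature, with 10 ug/mL donor/acceptor beads.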
BAZ2B inh: BAZ2B (human) inhibition; Potency, µM (doses to about 114 µM), without a hit: top-dose activity change, negative = inhibition, most hits filed as inhibitors; Q9UIF8; AID 504333; AlphaScreen BAZ2B-H3K14Ac peptide displacement; actives 4.4% (n = 360,000); further: on the % scale 0 is the no-effect control and ±100 the full control effect; nearly all actives have a fitted effect of over 60% in size
Target sequence (Q9UIF8 whole entry, looked up): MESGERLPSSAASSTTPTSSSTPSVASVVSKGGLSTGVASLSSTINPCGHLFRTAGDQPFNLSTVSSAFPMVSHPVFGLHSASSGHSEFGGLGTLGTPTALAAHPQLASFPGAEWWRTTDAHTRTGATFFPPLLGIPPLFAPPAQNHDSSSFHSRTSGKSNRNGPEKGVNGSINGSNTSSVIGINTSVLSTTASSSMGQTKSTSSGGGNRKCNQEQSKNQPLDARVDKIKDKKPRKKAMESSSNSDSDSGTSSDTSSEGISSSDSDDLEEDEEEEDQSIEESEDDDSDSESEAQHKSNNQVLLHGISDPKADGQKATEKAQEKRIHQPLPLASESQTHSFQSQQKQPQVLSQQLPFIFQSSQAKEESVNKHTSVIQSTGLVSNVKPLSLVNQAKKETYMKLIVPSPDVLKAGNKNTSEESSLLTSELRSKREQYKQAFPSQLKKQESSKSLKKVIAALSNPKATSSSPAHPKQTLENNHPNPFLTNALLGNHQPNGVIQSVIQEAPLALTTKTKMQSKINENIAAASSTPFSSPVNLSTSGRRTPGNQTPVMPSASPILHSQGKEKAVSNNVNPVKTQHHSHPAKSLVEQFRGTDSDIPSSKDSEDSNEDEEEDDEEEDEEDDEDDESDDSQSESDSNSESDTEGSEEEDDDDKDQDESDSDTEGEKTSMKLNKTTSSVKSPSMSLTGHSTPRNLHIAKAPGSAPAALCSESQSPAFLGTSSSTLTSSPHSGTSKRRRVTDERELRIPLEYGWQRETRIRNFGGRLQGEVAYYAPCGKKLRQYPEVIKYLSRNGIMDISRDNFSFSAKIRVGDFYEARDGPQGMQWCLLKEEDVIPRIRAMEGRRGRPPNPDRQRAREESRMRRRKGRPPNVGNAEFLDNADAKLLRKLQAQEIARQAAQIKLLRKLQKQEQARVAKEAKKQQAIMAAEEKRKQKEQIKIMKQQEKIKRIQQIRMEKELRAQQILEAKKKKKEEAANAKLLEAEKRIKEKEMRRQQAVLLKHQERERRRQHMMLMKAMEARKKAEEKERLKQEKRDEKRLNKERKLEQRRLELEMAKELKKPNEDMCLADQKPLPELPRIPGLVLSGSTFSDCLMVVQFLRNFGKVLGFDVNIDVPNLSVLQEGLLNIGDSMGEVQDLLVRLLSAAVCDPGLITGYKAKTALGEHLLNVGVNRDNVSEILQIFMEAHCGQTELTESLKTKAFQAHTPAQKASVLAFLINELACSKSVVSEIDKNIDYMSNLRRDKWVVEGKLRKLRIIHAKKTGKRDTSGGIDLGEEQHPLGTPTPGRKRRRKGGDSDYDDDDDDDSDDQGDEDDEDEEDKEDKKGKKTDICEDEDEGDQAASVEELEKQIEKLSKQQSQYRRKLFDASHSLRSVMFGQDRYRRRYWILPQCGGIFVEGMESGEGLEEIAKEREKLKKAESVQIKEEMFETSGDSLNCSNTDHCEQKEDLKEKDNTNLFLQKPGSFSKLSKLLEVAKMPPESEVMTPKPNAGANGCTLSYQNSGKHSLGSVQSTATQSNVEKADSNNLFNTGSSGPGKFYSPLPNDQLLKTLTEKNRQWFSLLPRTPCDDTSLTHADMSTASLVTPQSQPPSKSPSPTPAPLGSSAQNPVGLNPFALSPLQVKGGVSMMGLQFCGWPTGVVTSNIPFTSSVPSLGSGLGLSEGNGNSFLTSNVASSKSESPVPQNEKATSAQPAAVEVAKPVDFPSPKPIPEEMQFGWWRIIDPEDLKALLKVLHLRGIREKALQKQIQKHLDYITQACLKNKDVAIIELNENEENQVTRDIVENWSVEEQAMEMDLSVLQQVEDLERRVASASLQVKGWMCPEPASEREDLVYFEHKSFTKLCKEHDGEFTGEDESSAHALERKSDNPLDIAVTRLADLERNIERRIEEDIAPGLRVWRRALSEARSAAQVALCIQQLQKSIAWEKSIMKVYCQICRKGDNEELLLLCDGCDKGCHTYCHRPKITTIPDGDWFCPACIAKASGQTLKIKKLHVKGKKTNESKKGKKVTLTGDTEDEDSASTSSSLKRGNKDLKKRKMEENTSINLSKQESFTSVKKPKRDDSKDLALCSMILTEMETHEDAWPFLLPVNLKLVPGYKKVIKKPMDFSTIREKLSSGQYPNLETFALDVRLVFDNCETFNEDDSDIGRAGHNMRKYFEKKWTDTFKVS
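AlphaScreen displacement: compounds (up to 110uM) incubated 30 min at room temperature with a preformed 50 nM BAZ2B/50 nM biotinylated H3K14Ac peptide complex in PBS pH 7.4 with Tween-20. Donor and acceptor beads at 10 ug/mL final added, 20 min light-protected before reading.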
Sfp PPTase inh: inhibitors of Bacillus subtilis Sfp phosphopantetheinyl transferase; actives 3.5% (n = 310,000); AID 1490; Biochemical Sfp PPTase activity, qHTS; Potency, µM, without a hit: largest response in the series, negative = inhibition, most hits filed as inhibitors;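 further: the enzyme is Sfp with the accession as filed and its product quenches rhodamine fluorescence; 0% = enzyme reaction without inhibitor and -100% = no enzyme wells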
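Fluorescence-quenching assay: 15 nM Sfp-PPTase preincubated 15 min at room temperature with compound, then 5 uM rhodamine-CoA and 12.5 uM BHQ-2-labelled YbbR peptide added. Fluorescence (ex 525/em 598 nm) read at start and after 30 min; difference gives rate.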
L3MBTL1 block: inhibitors of human L3MBTL1. Q9Y468. AlphaScreen L3MBTL1–H3K9me1 peptide binding. Potency, µM (titrated, usually from 57.1 µM), for the others: at the highest dose activity, negative = inhibition, hits mostly inhibitors. actives 0.66% (n = 230,000); further: on the % scale 0 is the no-effect control and ±100 the full control effect; nearly all actives have a fitted effect of over 60% in size
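First, the protein-peptide complex forms for 30 min at room temperature (L3MBTL1 50 nM, biotinylated H3K9me1 peptide 75 nM). Next, compounds are pin-transferred and incubated 30 min. Finally, AlphaScreen beads are added and read after 30 min.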
G9a block: inhibitors of human histone lysine methyltransferase G9a | Q96KQ7 | G9a H3K9 monomethylation, AlphaScreen, 2 h | Potency, µM (highest dose often 102 µM), inactives show top-dose activity, negative = inhibition, usual class: inhibitors | actives 8.8% (n = 350,000); further: on the % scale 0 is the no-effect control and ±100 the full control effect; nearly all actives have a fitted effect of over 75% in size
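Methyltransferase reactions run at room temperature for 2 h (20 nM enzyme, 500 nM biotin-H3K9 peptide, 20 uM SAM) after a 15 min compound preincubation; product detected by AlphaScreen beads and anti-H3K9me1 antibody.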
The depositor's hits bear a star; ? = inconclusive; nt = no result shown; ! = not active in a repeat; [ ] = dose if it differs, or a comment. The call rests on the fitted dose curve; in most records, active means well fitted curve in the direction sought with a large enough effect; inconclusive means small, poorly fitted or top-dose-only effect, or another doubt; inactive means no such curve, though single readings can be large; an effect the other way counts as inactive or inconclusive. Potency means the concentration at half of the fitted maximal effect.

SMILES | JMJD2A Tudor inh | HP1b chromo inh | BAZ2B inh | Sfp PPTase inh | L3MBTL1 block | G9a block
CCCCCCNc1nc(-c2ccc(OC)cc2)c(CCC(=O)O)s1 | -16% | -2% | ? | -11% | -11% | 45µM*
CCN(CC(=O)Nc1ccc(NC(C)=O)cc1)C(=O)c1cccc(Oc2ccccc2)c1 | -19% | -2% | -1% | nt | -3% | -3%
NC1(C(=O)O)CCc2cc(P(=O)(O)O)ccc21 (stereo unspecified) | nt | nt | nt | 56µM* | nt | -2%[59 µM]
Cc1ccc(CNC(=O)C(=O)NCC(c2ccc3c(c2)OCO3)N2CCOCC2)cc1 (stereo unspecified) | -8% | 13%[57 µM] | 1% | nt | nt | 2%[59 µM]
Cc1cc(OC(=O)c2ccco2)c(Sc2ccccc2[N+](=O)[O-])c(=O)o1 | ? | -7% | ? | ? | 0% | 32µM*
COc1ccc(Br)cc1C(=O)NC(=S)Nc1ccc(Cl)c(C(=O)O)c1 | -22% | ? | -10% | 45µM* | nt | 20µM*
O=C(NNc1ccccc1F)c1sccc1Cl | 0% | 62% | nt | nt | nt | nt
COc1cccc(C(=O)NCC(c2ccc3c(c2)OCO3)N2CCOCC2)c1 (stereo unspecified) | 1% | 56%[57 µM] | 7% | nt | nt | 3%[59 µM]
CCS(=O)(=O)c1nc(S(=O)(=O)c2ccc(C)cc2)c(NCCCOC)s1 | -24% | 35% | -1% | nt | nt | 3%[59 µM]
CC(=O)O[C@@H]1C(CO[Si](C)(C)C(C)(C)C)=C(Br)C(=O)[C@@H]2O[C@]12C | nt | nt | nt | 50µM* | nt | nt
COC(=O)c1ccc(C2/C(=C(/O)c3ccc4c(c3)CC(C)O4)C(=O)C(=O)N2Cc2cccnc2)cc1 (stereo unspecified) | ? | 56% | -8%[57.1 µM] | -13% | nt | 71µM*
Cc1nc(C)c(-c2ccc(SCC(=O)Nc3cccc(F)c3)nn2)s1 | ? | 38% | -16% | -2% | nt | 22µM*
Cc1nc2ccc(N=NC3=C(O)CCCC3=O)cc2s1 | ? | 30% | -34%[57.1 µM] | 7% | -8% | 40µM*
CCn1c(SCC(=O)NCCc2ccccc2)nnc1-c1ccco1 | 7% | 31% | -3% | ? | 2% | 40µM*
c1ccc2c(C[C@@H]3CNCCN3CCC34CC5CC(CC(C5)C3)C4)cccc2c1 | 40µM* | -4% | nt | nt | -3% | nt
NC(=S)NCCC[C@H](N)C(=O)O | nt | nt | nt | 56µM* | nt | 1.7µM*!
O=C(NCCCO)c1cc2c(cn1)[nH]c1ccccc12 | -20% | 35% | ? | 6% | nt | 9%
c1ccc2oc(SCc3cn4ccsc4n3)nc2c1 | ? | 2% | -12% | 50µM* | 1% | ?
NC(=O)c1c(NC(=O)c2ccccc2)sc2c1CCC2 | -12% | 68% | ? | -3% | nt | -44%
Cc1cc(I)ccc1Nc1c(C(=O)NOCC2CC2)cc(F)c(F)c1F | nt | nt | nt | 14% | nt | nt
CCOC(=O)c1cc(CC)sc1N1C(=O)CC(Sc2ncccc2C(=O)O)C1=O (stereo unspecified) | -6% | 54% | -22% | -20% | -3% | 25µM*
CCCCCc1cc(=O)oc2c(C(CCN(CC)CC)c3ccc(OC)cc3)c(OC)cc(OC)c12 (stereo unspecified) | -33% | -6% | -30% | 56µM* | nt | 10%[12.7 µM]
CCCCN(C(=O)c1cc(Cl)nc2ccccc12)c1c(N)n(Cc2ccccc2)c(=O)[nH]c1=O | -12% | 18% | -5% | nt | 4% | 50µM*
COC(=O)[C@H]1C[C@@H]1[C@H](NS(=O)(=O)c1ccc(-c2ccccc2)cc1)c1ccccc1 | nt | nt | nt | 12% | nt | nt
NC(=O)Cn1c(=O)n(-c2ccc(F)c(Cl)c2)c(=O)c2sc3ccccc3c21 | -5% | 68% | 7% | nt | nt | 12%[59 µM]
SMILES | JMJD2A Tudor inh | HP1b chromo inh | BAZ2B inh | Sfp PPTase inh | L3MBTL1 block | G9a block
COc1ccccc1CNC(=O)c1ccc2[nH]c(C)c(C)c2c1 | ? | ? | 50µM* | nt | nt | ?
COc1ccc(CCn2c(C)cc(C(=O)COC(=O)c3cnccn3)c2C)cc1 | -29% | 5% | ? | -7% | nt | ?
CCCS(=O)(=O)NCc1cn2cccc(C)c2n1 | -12% | 26% | -2% | 3% | -4% | ?
CCOc1cc(CNn2cn[nH]c2=S)cc(Cl)c1OCc1ccccc1F | ? | 9% | -2% | 7% | 0% | 7.9µM*
CN1CCN(CC(=O)N/N=C\c2c[nH]c3ccccc23)CC1 | nt | nt | -34% | ? | -1% | 16µM*
COc1cc(Cl)c(NC(=O)c2cc(S(=O)(=O)N3CCCCC3)c[nH]2)c(OC)c1 | -16% | 26% | -7% | nt | nt | -36%[59 µM]
S=C(NCc1ccccc1)NCc1ccco1 | -25% | 5% | -30% | -6% | nt | ?
O=C(NC1CCCc2ccccc21)c1cc(Cl)ccn1 (stereo unspecified) | 30% | 3% | 2% | -27% | nt | 25µM*
CC(O)CNc1ncnc2nc[nH]c12 (stereo unspecified) | -6% | 41% | 5% | 17% | 3% | 11%[2.33 µM]
Cc1ccccc1CNC(=O)c1cnc2sc(N3CCC(C)CC3)nn2c1=O | 0% | 18% | 1% | nt | nt | -2%[59 µM]
Cc1ccc(CC(=O)Nc2cc(C)ccn2)cc1 | -4% | 26% | -37% | 7% | -2% | 9%
Cn1cc(C(=O)c2ccc(Cl)cc2)cc1-c1nc2ccccc2n1C | 56µM* | -16% | ? | 12% | -8% | nt
COCCn1c(CNC(=O)c2ccccc2C)nc2cccnc21 | -3% | 26%[57 µM] | 2% | nt | nt | 42%[59 µM]
CCOc1ccc(CN2CCN(C(=O)c3cccc4ccccc34)CC2)cc1 | 25µM* | ? | 45µM* | -24% | -11% | 14µM*
Cc1ccc(-c2nn(-c3ccccc3)cc2C2CC(c3ccccc3)=NN2C(=O)CCC(=O)O)cc1 (stereo unspecified) | -27% | 1% | ? | -20% | -8% | nt
O=C(O)C1CCCNC1 (stereo unspecified) | -17% | 24% | 2% | 10% | 4% | -3%[59 µM]
Cc1c(OCc2nn[nH]n2)ccc2c3c(c(=O)oc12)CCC(C)C3 (stereo unspecified) | 5% | 18% | 4% | 25% | -3% | 50µM*
CC1(c2ccccc2)CC(C)(C)N2C(=O)C3(C(C#N)=C(N)Oc4cc(O)ccc43)c3cccc1c32 (stereo unspecified) | ? | ? | -38% | 8% | nt | -15%[59 µM]
C=CCn1c(SCCOC)nc2c1c(=O)[nH]c(=O)n2C | -11% | 1% | -4% | ? | nt | 40µM*
